# Measured values published in PubChem BioAssay (NCI).
# Compounds without any hit were thinned out: in the full panel of roughly 79,000, 15% have a hit. A number with no mark means an inactive call. Calls of active or inactive are those of the source. Cut-off read from the data, not from the text of the source: active = growth inhibition above about 70%; inactive = the rest.
# Assay: NCI Yeast Anticancer Drug Screen. Data for the cln2 rad14 strain (AID 165);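 note: 0% = growth equal to vehicle treated cultures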
# Settings: S. cerevisiae cln2 rad14 strain, at 50.0 µM, hits give high values
# In short: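 Compounds are applied to the cln2 rad14 yeast strain, and growth is then compared with that of vehicle-treated cultures to give inhibition.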
row,Structure (SMILES),growth inhibition
1,FC(F)(F)c1ccc(C=NC23CC4CC(CC(C4)C2)C3)cc1,-27.1%
2,CCOc1ccc(NC(=O)C2=C(C)NC(C)=C(C(=O)Nc3ccc(OCC)cc3)C2c2ccc(O)c(OC)c2)cc1,-16.4%
3,O=c1cccc(CCc2ccccc2)[nH]1,0.6%
4,OC(C1CCCCC1)(C1CCC2(CCCCC2)CC1)C1CCCC2CCCCC21 (stereo not given),21.5%
5,O=C(CCc1ccccc1)NC(=S)Nc1cccc([N+](=O)[O-])c1,-13.8%
6,Cc1ccc(-n2cc(-c3ccc(Cl)cc3)c3c2N=CN2NC(c4cccs4)=NC32)cc1 (stereo not given),5.5%
7,COC(=O)C(N)Cc1ccc(OC)cc1 (stereo not given),-1.95%
8,OC(CC1=NCCS1)(c1ccccc1)c1ccccc1,98.1% (active)
9,Oc1c(/N=N/C(=S)NCCCN2CCN(CCCNC(=S)/N=N/c3[nH]c4ccccc4c3O)CC2)[nH]c2ccccc12,-2.7%
10,NCCO,-3.6%
11,Oc1ccccc1C=Nc1ccccc1,6.8%
12,O=C(/C=C/c1ccco1)c1ccc(O)c(C(=O)O)c1,-39.5%
13,Cc1ccc(NC(=O)C(=O)CC(=O)c2c(C)n([O-])c3ccccc3[n+]2=O)cc1,16.4%
14,CCOC(=O)C/C(C)=N\NC(N)=O,18.2%
15,COc1cc(NCCNCC(C)(C)C)c2ncccc2c1,11.8%
16,CCNS(=O)(=O)c1ccccc1,5.9%
17,COC(=O)/C=C/c1ccc2c(c1)CCCC2,-8.7%
18,Cc1ccc(C(=O)Oc2ccccc2)cc1N=NN(C)C,25.5%
19,CC[P+](C)(Cc1ccccc1)c1ccccc1 (stereo not given),-3.25%
20,Cc1ccc2c(c1)nc(N)n[n+]2[O-],3.25%

row,Structure (SMILES),growth inhibition
1,Nc1ccc2c(c1)Cc1cc(O)ccc1-2,6.3%
2,[O-]/[N+]1=[N+](\[O-])c2ccccc2CCCc2ccccc21,-34.1%
3,O=S1OC(c2ccccc2)C(c2ccccc2)O1 (stereo not given),11.8%
4,O=C1c2ccccc2C(=O)N1CNc1cccc(Cl)c1,10.1%
5,Cc1cccc(NC(=O)c2c(Cl)c(Cl)c(Cl)c(Cl)c2C(=O)O)c1C,-35.5%
6,NC1=CCNN1,4.1%
7,Cc1cc(Cl)c(O)c(-c2cc(-c3ccc([N+](=O)[O-])cc3)c3c(N)[nH]c(=O)nc3n2)c1,6.2%
8,CS/C(=C/c1ccc2ccccc2[n+]1C)N1CCN(C)CC1,-12.9%
9,O=C(O)/C=C/c1c(Cl)cccc1Cl,-37.2%
10,O=c1c(Cl)cc(Cl)cn1S(=O)(=O)c1ccc([N+](=O)[O-])cc1,98.7% (active)
11,[Cl][Pt+2][Cl].[NH-]c1ccccc1F.[NH-]c1ccccc1F,15.8%
12,CN(C)c1c2c(oc(=O)c1Cl)-c1ccccc1OCC2,-4.85%
13,CN1NC(=O)CC1c1ccccc1 (stereo not given),11.1%
14,O=C(Nc1ccccc1)OC1CCCC12CC2 (stereo not given),-4.8%
15,CC1(C)CC(N(CCO)CCO)CC(C)(C)N1O,-1.95%
16,N#C/C(c1ccccc1)=[N+](/[O-])O,-20.7%
17,N=C(CN1CCCCC1)N1CCCCC1,-58.1%
18,N#CC(c1ccccc1)[N+](=O)[O-] (stereo not given),9.3%
19,NCCNCCCCCCNC(=O)c1cccc2cc3ccccc3nc12,-7.55%
20,O=[N+]([O-])c1ccc(OC(=S)Oc2ccc([N+](=O)[O-])cc2)cc1,-4.4%

# Assay: NCI Yeast Anticancer Drug Screen. Data for the bub3 strain (AID 167)
# Settings: S. cerevisiae bub3 mutant strain, at 50.0 µM, hits give high values
# In short: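 Part of a panel of yeast mutants defective in DNA damage repair or cell cycle regulation. Each strain is grown with compound, and inhibition is calculated relative to solvent-treated cultures.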
row,Structure (SMILES),growth inhibition
1,FC(F)(F)c1ccc(C=NC23CC4CC(CC(C4)C2)C3)cc1,-18.9%
2,CCOc1ccc(NC(=O)C2=C(C)NC(C)=C(C(=O)Nc3ccc(OCC)cc3)C2c2ccc(O)c(OC)c2)cc1,16%
3,O=c1cccc(CCc2ccccc2)[nH]1,-0.55%
4,OC(C1CCCCC1)(C1CCC2(CCCCC2)CC1)C1CCCC2CCCCC21 (stereo not given),1.35%
5,O=C(CCc1ccccc1)NC(=S)Nc1cccc([N+](=O)[O-])c1,52.2%
6,Cc1ccc(-n2cc(-c3ccc(Cl)cc3)c3c2N=CN2NC(c4cccs4)=NC32)cc1 (stereo not given),-16.7%
7,COC(=O)C(N)Cc1ccc(OC)cc1 (stereo not given),7.6%
8,OC(CC1=NCCS1)(c1ccccc1)c1ccccc1,98.2% (active)
9,Oc1c(/N=N/C(=S)NCCCN2CCN(CCCNC(=S)/N=N/c3[nH]c4ccccc4c3O)CC2)[nH]c2ccccc12,-17.8%
10,NCCO,13.2%
11,Oc1ccccc1C=Nc1ccccc1,-1.25%
12,O=C(/C=C/c1ccco1)c1ccc(O)c(C(=O)O)c1,-26.6%
13,Cc1ccc(NC(=O)C(=O)CC(=O)c2c(C)n([O-])c3ccccc3[n+]2=O)cc1,-1.55%
14,CCOC(=O)C/C(C)=N\NC(N)=O,26.1%
15,COc1cc(NCCNCC(C)(C)C)c2ncccc2c1,33.5%
16,CCNS(=O)(=O)c1ccccc1,-1.95%
17,COC(=O)/C=C/c1ccc2c(c1)CCCC2,22.2%
18,Cc1ccc(C(=O)Oc2ccccc2)cc1N=NN(C)C,-29.8%
19,CC[P+](C)(Cc1ccccc1)c1ccccc1 (stereo not given),9.45%
20,Cc1ccc2c(c1)nc(N)n[n+]2[O-],-8.95%

row,Structure (SMILES),growth inhibition
1,Nc1ccc2c(c1)Cc1cc(O)ccc1-2,9.9%
2,[O-]/[N+]1=[N+](\[O-])c2ccccc2CCCc2ccccc21,-12.8%
3,O=S1OC(c2ccccc2)C(c2ccccc2)O1 (stereo not given),-1.45%
4,O=C1c2ccccc2C(=O)N1CNc1cccc(Cl)c1,4.6%
5,Cc1cccc(NC(=O)c2c(Cl)c(Cl)c(Cl)c(Cl)c2C(=O)O)c1C,5.8%
6,NC1=CCNN1,11.3%
7,Cc1cc(Cl)c(O)c(-c2cc(-c3ccc([N+](=O)[O-])cc3)c3c(N)[nH]c(=O)nc3n2)c1,19.6%
8,CS/C(=C/c1ccc2ccccc2[n+]1C)N1CCN(C)CC1,-3%
9,O=C(O)/C=C/c1c(Cl)cccc1Cl,-18.1%
10,O=c1c(Cl)cc(Cl)cn1S(=O)(=O)c1ccc([N+](=O)[O-])cc1,97.7% (active)
11,[Cl][Pt+2][Cl].[NH-]c1ccccc1F.[NH-]c1ccccc1F,-26.9%
12,CN(C)c1c2c(oc(=O)c1Cl)-c1ccccc1OCC2,-19.1%
13,CN1NC(=O)CC1c1ccccc1 (stereo not given),0.25%
14,O=C(Nc1ccccc1)OC1CCCC12CC2 (stereo not given),-2.25%
15,CC1(C)CC(N(CCO)CCO)CC(C)(C)N1O,-7.2%
16,N#C/C(c1ccccc1)=[N+](/[O-])O,-17.5%
17,N=C(CN1CCCCC1)N1CCCCC1,10.2%
18,N#CC(c1ccccc1)[N+](=O)[O-] (stereo not given),-2.95%
19,NCCNCCCCCCNC(=O)c1cccc2cc3ccccc3nc12,-14%
20,O=[N+]([O-])c1ccc(OC(=S)Oc2ccc([N+](=O)[O-])cc2)cc1,-0.05%
